Inconclusive results are not listed. Active and inactive are the calls of the source. Unless noted, the call rests on the fitted dose curve.
Tests used:
[1] = qHTS for Inhibitors of the Functional Ribonucleoprotein Complex (vRNP) of Lassa (LASV) Arenavirus: LASV Primary Screen - GLuc reporter signal (AID 1347082; calls by dose curve; tested in HEK293 reporter line; further: nearly all actives have a fitted effect of over 60% in size)
[2] = qHTS for Inhibitors of the Functional Ribonucleoprotein Complex (vRNP) of Lassa (LASV) Arenavirus: Viability assay - alamar blue signal for LASV Primary Screen (AID 1347083; calls by dose curve; tested in HEK293 reporter line; further: nearly all actives have a fitted effect of over 80% in size)
[3] = qHTS for Inhibitors of the Functional Ribonucleoprotein Complex (vRNP) of Lymphocytic Choriomeningitis Arenaviruses (LCMV): Viability assay - alamar blue signal for LCMV Primary Screen (AID 1347085; calls by dose curve; tested in HEK293 reporter line; further: nearly all actives have a fitted effect of over 80% in size)
[4] = molecular target: Nucleoprotein (Lymphocytic choriomeningitis virus (strain Armstrong)) (UniProt P09992); experiment: qHTS for Inhibitors of the Functional Ribonucleoprotein Complex (vRNP) of Lymphocytic Choriomeningitis Arenaviruses (LCMV): LCMV Primary Screen - GLuc reporter signal (AID 1347086); further: nearly all actives have a fitted effect of over 70% in size
Chain of Nucleoprotein (Lymphocytic choriomeningitis virus (strain Armstrong)) (P09992 whole entry, looked up): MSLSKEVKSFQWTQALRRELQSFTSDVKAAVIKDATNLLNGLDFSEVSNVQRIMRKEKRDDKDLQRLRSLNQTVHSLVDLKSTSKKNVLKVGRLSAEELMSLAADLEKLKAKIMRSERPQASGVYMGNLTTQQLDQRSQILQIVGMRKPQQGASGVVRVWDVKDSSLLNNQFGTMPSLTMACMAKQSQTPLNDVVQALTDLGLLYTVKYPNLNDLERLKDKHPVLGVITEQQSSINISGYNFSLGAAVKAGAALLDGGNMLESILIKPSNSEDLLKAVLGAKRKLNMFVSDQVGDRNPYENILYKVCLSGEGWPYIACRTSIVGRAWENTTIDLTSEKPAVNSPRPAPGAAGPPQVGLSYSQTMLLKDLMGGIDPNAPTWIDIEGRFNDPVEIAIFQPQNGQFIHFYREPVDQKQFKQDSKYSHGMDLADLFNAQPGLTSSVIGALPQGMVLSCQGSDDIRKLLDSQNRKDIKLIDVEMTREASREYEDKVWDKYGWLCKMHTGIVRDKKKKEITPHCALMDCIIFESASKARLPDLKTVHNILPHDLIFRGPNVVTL
Further: series mostly up to about 57 µM.
On the % scale 0 is the no-effect control and ±100 the full control effect.

COc1c2occc2cc2ccc(=O)oc12
inactive: Potency [1] | Potency [2] | Potency [3] | Potency [4]

CCCCCCCCCCOc1cc2c(=O)c(C(=O)OCC)c[nH]c2cc1OCC
inactive: activity change, negative = inhibition [1] -8.32% [at 5.82 µM] | activity change, negative = reduced viability [2] 1.68% [at 5.82 µM] | activity change, negative = lower viability [3] 5.24% [at 5.82 µM] | activity change, negative = inhibition [4] 13.4% [at 5.82 µM]

CCCCCCOc1ccccc1C(N)=O
inactive: Potency [1] | Potency [2] | Potency [3] | Potency [4]

Cc1ccc(Cl)c(Nc2ccccc2C(=O)O)c1Cl
inactive: Potency [1] | Potency [2] | Potency [3] | Potency [4]

CCCCCC[C@@H](CCC)C(=O)O
inactive: Potency [1] | Potency [2] | Potency [3] | Potency [4]

CCOC(=O)c1ccccc1O
inactive: Potency [1] | Potency [2] | Potency [3] | Potency [4]

NC(=O)NC(=O)Cc1ccccc1
inactive: Potency [1] | Potency [2] | Potency [3] | Potency [4]

CCOc1ccccc1OCC1CNCCO1 (stereo not given)
inactive: Potency [1] | Potency [2] | Potency [3] | Potency [4]

CCOC(=O)/C=C(C)/C=C/C=C(C)/C=C/c1c(C)cc(OC)c(C)c1C
inactive: Potency [1] | Potency [2] | Potency [3] | Potency [4]

O=C(OOC(=O)c1ccccc1)c1ccccc1
inactive: Potency [1] | Potency [2] | Potency [3] | Potency [4]

Cc1c(C(C)C)c(=O)n(-c2ccccc2)n1C
inactive: Potency [1] | Potency [2] | Potency [3] | Potency [4]

Oc1ccccc1C=NCc1ccccc1
inactive: Potency [1] | Potency [2] | Potency [3] | Potency [4]

CCCCC(CC)CN1CN(CC(CC)CCCC)CC(C)(N)C1 (stereo not given)
inactive: Potency [1] | Potency [2] | Potency [3] | Potency [4]

CCOc1ccc(NC(=O)CC(C)O)cc1 (stereo not given)
inactive: Potency [1] | Potency [2] | Potency [3] | Potency [4]

O=P(O)(O)OCC(O)CO (stereo not given)
inactive: Potency [1] | Potency [2] | Potency [3] | Potency [4]

CC(=O)Nc1ccccc1
inactive: Potency [1] | Potency [2] | Potency [3] | Potency [4]

COc1nccnc1NS(=O)(=O)c1ccc(N)cc1
inactive: Potency [1] | Potency [2] | Potency [3] | Potency [4]

CC(=O)N(CC(O)CO)c1c(I)c(C(=O)NCC(O)CO)c(I)c(C(=O)NCC(O)CO)c1I (stereo not given)
inactive: Potency [1] | Potency [2] | Potency [3] | Potency [4]

CNC(=O)c1c(I)c(NC(C)=O)c(I)c(C(=O)O)c1I
inactive: Potency [1] | Potency [2] | Potency [3] | Potency [4]

OCCN1CCN(CC/C=C2/c3ccccc3Sc3ccc(C(F)(F)F)cc32)CC1
inactive: Potency [1] | Potency [2] | Potency [3] | Potency [4]

O=P(O)(O)C(O)(Cn1ccnc1)P(=O)(O)O
inactive: Potency [1] | Potency [2] | Potency [3] | Potency [4]

Nc1ccn([C@@H]2O[C@H](CO)[C@@H](O)C2O)c(=O)n1 (stereo not given in full)
inactive: Potency [1] | Potency [2] | Potency [3] | Potency [4]

Nc1ccc(S(=O)(=O)NC(=O)c2ccccc2)cc1
inactive: Potency [1] | Potency [2] | Potency [3] | Potency [4]

NC(=O)N[C@@H](CCC(=O)O)C(=O)O
inactive: Potency [1] | Potency [2] | Potency [3] | Potency [4]

COCCOCC(OC)OC
inactive: Potency [1] | Potency [2] | Potency [3] | Potency [4]

Cc1cc(=O)n(-c2ccccc2)n1C
inactive: Potency [1] | Potency [2] | Potency [3] | Potency [4]

Cc1cc(C)nc(NS(=O)(=O)c2ccc(N)cc2)n1
inactive: Potency [1] | Potency [2] | Potency [3] | Potency [4]

CCCC(=O)Nc1ccc(O)c(C(C)=O)c1
inactive: Potency [1] | Potency [2] | Potency [3] | Potency [4]

C[C@@H]1O[C@@H](OC[C@H]2O[C@@H](Oc3c(-c4ccc(O)c(O)c4)oc4cc(O)cc(O)c4c3=O)[C@H](O)[C@@H](O)[C@@H]2O)[C@H](O)[C@H](O)[C@H]1O
inactive: Potency [1] | Potency [2] | Potency [3] | Potency [4]

CN1CCC[C@@H]1c1cccnc1
inactive: Potency [1] | Potency [2] | Potency [3] | Potency [4]

C[N+](C)(C)CCOC(N)=O
inactive: Potency [1] | Potency [2] | Potency [3] | Potency [4]

C[C@]12CCC(=O)C=C1CC[C@@H]1[C@@H]2[C@@H](O)C[C@@]2(C)[C@H]1CC[C@]2(O)C(=O)COC(=O)CCC(=O)O
inactive: Potency [1] | Potency [2] | Potency [3] | Potency [4]

CC(C(=O)O)c1ccc(/C=C2\CCCCC2=O)cc1 (stereo not given)
inactive: Potency [1] | Potency [2] | Potency [3] | Potency [4]

CC(=O)OCC(=O)[C@@]1(O)CC[C@H]2[C@@H]3CCC4=CC(=O)C=C[C@]4(C)[C@@]3(F)[C@@H](O)C[C@@]21C
inactive: Potency [1] | Potency [2] | Potency [3] | Potency [4]

CCc1cc(S(=O)(=O)O)c2cc(C(C)C)cccc1-2
inactive: Potency [1] | Potency [2] | Potency [3] | Potency [4]

Reference: PubChem BioAssay (NCATS)
